# Assay results: PubChem BioAssay
# The source made the active and inactive calls.
# What was measured:
# [1] = tested on: Plasmodium falciparum Sir2 (PF13_0152, Sir2A); assay: pfSir2 binders on small-molecule microarrays, primary screen, biochemical, small-molecule microarray, 635 nm fluorescence (AID 1098); conditions: small-molecule microarray binding, fluorescence 635 nm; higher = more signal;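 also: score merges spot fluorescence intensity with its signal-to-noise ratio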
# [2] = small-molecule microarray binders of probe aDKK1, primary screen, biochemical, biotinylated probe, 635/667 nm fluorescence (AID 1099); conditions: higher = more signal;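 also: score merges 667nm spot fluorescence with signal to noise across triplicate slides; reference of the scale not given here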
# [3] = small-molecule microarray binders of probe aCHRDL2, primary screen, biochemical, biotinylated probe, 635/667 nm fluorescence (AID 1100); conditions: higher = more signal
# [4] = splicing luciferase reporter signal modulators, primary screen, spliceosome inhibition project, cell-based, HEK293, splice +/- reporter (AID 1101); conditions: luminescence, 24 h, higher = more signal, called active from +8 up or from −8 down;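 also: HEK293 cells carrying a splicing-competent luciferase reporter gene; test concentration not given here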
# [5] = molecular target: Fibroblast growth factor 10 (Homo sapiens) (UniProt O15520); assay: FGF10 binders on small-molecule microarrays, primary screen, biochemical, small-molecule microarray, 635 nm fluorescence (AID 1102); conditions: FGF10 binding, fluorescence 635 nm, higher = more signal
# [6] = tested on: glycogen synthase kinase-3 (GSK3A per assay name; protocol says GSK3B); assay: GSK3 binders on small-molecule microarrays, primary screen, biochemical, small-molecule microarray, 635 nm fluorescence, GSK3A (AID 1103); conditions: small-molecule microarray binding, fluorescence 635 nm; higher = more signal; also: the record names both GSK3A and GSK3B
# [7] = molecular target: Epidermal growth factor receptor (Homo sapiens) (UniProt P00533); assay: EGFR binders on small-molecule microarrays, primary screen, biochemical, small-molecule microarray, 635 nm fluorescence (AID 1104); conditions: EGFR binding, higher = more signal;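 also: score merges 667 nm emission intensity with spot signal to noise over triplicate slides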
# [8] = molecular target: Follistatin-related protein 3 (Homo sapiens) (UniProt O95633); assay: FSTL3 binders on small-molecule microarrays, primary screen, biochemical, small-molecule microarray, 635 nm fluorescence (AID 1105); conditions: FSTL3 binding, higher = more signal;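 also: score merges emission near 667 nm and signal to noise per printed spot across three slides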
# [9] = molecular target: Dickkopf-related protein 1 (Homo sapiens) (UniProt O94907); assay: DKK1 binders on small-molecule microarrays, primary screen, biochemical, small-molecule microarray, 635 nm fluorescence scan (AID 1106); conditions: DKK1 binding, higher = more signal;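 also: score merges emission near 667 nm with signal to noise over three replicate slides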
# [10] = tested on: Inhibin beta A chain (activin A); assay: INHBA (activin A) binders on microarrays, primary screen, biochemical, small-molecule microarray, 635 nm fluorescence scan (AID 1107); conditions: small-molecule microarray binding, higher = more signal;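 also: mouse activin A protein probed at 4.33 µg/mL on printed slides; score merges bound-protein fluorescence near 667 nm with spot signal-to-noise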
# Follistatin-related protein 3 (Homo sapiens), sequence (O95633 whole entry, looked up): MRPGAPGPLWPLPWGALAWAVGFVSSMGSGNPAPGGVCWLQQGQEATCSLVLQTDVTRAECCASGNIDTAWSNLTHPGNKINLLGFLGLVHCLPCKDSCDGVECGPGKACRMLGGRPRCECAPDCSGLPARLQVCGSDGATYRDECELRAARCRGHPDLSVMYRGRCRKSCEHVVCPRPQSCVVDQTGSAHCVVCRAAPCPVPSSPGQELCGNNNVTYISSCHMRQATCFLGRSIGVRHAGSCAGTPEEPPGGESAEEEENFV
# Fibroblast growth factor 10 (Homo sapiens), sequence (O15520 whole entry, looked up): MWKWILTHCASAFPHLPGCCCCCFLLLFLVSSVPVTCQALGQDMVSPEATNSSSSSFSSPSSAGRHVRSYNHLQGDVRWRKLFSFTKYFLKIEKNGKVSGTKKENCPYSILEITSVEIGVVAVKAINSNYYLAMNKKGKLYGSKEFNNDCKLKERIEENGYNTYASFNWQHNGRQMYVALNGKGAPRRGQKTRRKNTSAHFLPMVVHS
# Dickkopf-related protein 1 (Homo sapiens), sequence (O94907 whole entry, looked up): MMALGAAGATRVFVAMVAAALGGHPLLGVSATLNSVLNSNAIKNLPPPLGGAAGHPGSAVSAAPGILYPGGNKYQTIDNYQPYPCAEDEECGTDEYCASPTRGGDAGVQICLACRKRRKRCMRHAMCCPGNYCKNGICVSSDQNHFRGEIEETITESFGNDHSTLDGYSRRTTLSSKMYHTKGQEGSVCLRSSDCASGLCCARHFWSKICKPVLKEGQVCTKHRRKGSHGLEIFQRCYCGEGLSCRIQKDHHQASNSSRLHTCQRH
# Epidermal growth factor receptor (Homo sapiens), sequence (P00533 whole entry, looked up): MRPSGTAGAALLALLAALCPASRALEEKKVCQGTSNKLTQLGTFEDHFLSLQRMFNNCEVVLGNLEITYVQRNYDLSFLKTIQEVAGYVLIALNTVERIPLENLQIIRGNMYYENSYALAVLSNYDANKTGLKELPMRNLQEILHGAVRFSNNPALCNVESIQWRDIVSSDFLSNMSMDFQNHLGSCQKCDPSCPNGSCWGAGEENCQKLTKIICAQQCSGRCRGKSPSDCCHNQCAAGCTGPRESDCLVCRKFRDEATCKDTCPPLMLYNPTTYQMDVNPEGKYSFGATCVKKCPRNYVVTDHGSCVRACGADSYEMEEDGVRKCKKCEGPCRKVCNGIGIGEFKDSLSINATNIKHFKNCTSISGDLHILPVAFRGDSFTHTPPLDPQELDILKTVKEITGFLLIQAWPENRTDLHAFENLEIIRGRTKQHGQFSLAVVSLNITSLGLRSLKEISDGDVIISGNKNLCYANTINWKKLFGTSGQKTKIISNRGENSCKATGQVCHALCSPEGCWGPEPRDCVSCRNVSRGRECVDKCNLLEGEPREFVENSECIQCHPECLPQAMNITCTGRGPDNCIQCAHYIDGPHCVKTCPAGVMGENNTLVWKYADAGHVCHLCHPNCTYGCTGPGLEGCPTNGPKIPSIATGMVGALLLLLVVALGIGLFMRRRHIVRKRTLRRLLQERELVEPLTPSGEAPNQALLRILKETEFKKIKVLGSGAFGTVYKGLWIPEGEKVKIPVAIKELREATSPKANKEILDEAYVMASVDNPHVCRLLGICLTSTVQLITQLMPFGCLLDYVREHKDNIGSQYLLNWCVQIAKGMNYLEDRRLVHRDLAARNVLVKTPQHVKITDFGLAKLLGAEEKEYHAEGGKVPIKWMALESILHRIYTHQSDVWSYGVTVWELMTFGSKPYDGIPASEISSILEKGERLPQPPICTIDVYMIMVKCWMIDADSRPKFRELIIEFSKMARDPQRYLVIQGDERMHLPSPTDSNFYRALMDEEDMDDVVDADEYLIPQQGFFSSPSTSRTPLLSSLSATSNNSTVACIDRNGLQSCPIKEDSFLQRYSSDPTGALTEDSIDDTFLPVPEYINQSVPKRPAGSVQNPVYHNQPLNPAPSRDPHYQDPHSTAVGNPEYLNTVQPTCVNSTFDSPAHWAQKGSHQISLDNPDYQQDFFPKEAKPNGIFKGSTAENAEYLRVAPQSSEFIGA
Compound,composite z-score [1],composite z-score [2],composite z-score [3],z-score [4],composite z-score [5],composite z-score [6],composite z-score [7],composite z-score [8],composite z-score [9],composite z-score [10]
CO[C@H]1O[C@H](CO)[C@@H](OC(=O)Nc2ccc(C(F)(F)F)cc2)[C@H](OC(=O)Nc2ccc3c(c2)OCO3)[C@H]1OC(=O)Nc1ccc2c(c1)OCO2,1.5,0.517,0.63,-0.412 (inactive),0.844,1.28,-0.279,0.871,0.214,0.483
O=c1cccc(-c2ccc(C(F)(F)F)cc2)o1,-0.426,-0.0458,0.239,0.0423 (inactive),-0.46,-0.762,-0.215,-0.936,-0.572,0.339
C=CC[C@@]12N=C(c3ccc(OCCCO)cc3)O[C@@H]1c1ccccc1N(CCS(=O)(=O)c1ccccc1)C2=O,1.22,-0.183,0.269,-2.49 (inactive),0.397,1.28,0.272,1.19,0.571,1.23
COc1ccc([Si](C)(C)[C@H]2[C@H](CCn3cc([C@H](O)c4ccccc4)nn3)O[C@@]3(C(=O)N(Cc4cccc(N5C(=O)c6cccc7cccc5c67)c4)c4ccccc43)[C@@H]2C)cc1,0.661,-0.0526,0.837,-0.762 (inactive),-0.718,-1.22,-1.04,-1.4,-1.66,-0.456
COCCOC(=O)N1C(=O)[C@@]2(c3cc(C#CCNC(N)=O)ccc31)[C@H](C(=O)N1CCCCCCC1)[C@H]1C(=O)O[C@H](c3ccccc3)[C@H](c3ccccc3)N1[C@@H]2c1ccc(O)cc1,1.25,-0.124,0.526,0.392 (inactive),0.527,1,0.734,1.28,0.751,1.27
CN(C)C(=O)[C@@]1(Cc2ccccc2N=[N+]=[N-])COC(c2ccc(OCCCO)cc2)=N1,1.54,0.764,0.795,-0.545 (inactive),0.629,1.05,0.0428,0.396,-0.239,0.0217
CN1C(=O)C2C=CC(C(O)C3CCCCC3)N(N3CCCCC3)C2C1=O (stereo not given),1.15,0.429,0.833,1.77 (inactive),1.06,0.675,0.442,1.45,0.379,0.776
O=C1NC(=O)C2C1C=CC(C(O)c1ccc3c(c1)OCO3)N2Nc1ccccn1 (stereo not given),0.165,0.301,0.555,-0.653 (inactive),0.212,0.0668,0.722,1.39,0.388,1.64
CC[C@@H]1[C@H]2C3C(=O)N(CC)C(=O)C3CC(=O)[C@H]2[C@H](c2ccc(C)cc2)N1S(=O)(=O)c1ccc(C)cc1 (stereo not given in full),1.11,0.415,0.46,0.16 (inactive),0.894,1.27,0.183,0.955,0.0029,0.617
CN1C(=O)C2C(C1=O)C1C=C(c3ccc(CO)cc3)C2C(c2cccs2)N1Cc1cccc(OC(F)(F)F)c1 (stereo not given),1.06,0.0564,-0.137,-0.243 (inactive),1.07,1.27,0.0302,1.17,0.483,0.614
C[C@H]1C2=C3C(CC[C@H]4C(OCc5ccc(F)cc5C(F)(F)F)OC[C@](C)([C@@H]34)N(C(=O)OC(C)(C)C)C2)C(CO)C1CO (stereo not given in full),0.0402,-0.0997,0.984,0.509 (inactive),-0.0455,0.875,-0.249,0.885,-0.461,1.09
C[C@H]1ON(c2ccc(C(=O)OC(C)(C)C)cc2)[C@@H](c2ccc(O)cc2)[C@@H]1C(=O)N1C(=O)OC[C@@H]1c1ccccc1,1.12,-0.0999,-0.232,0.242 (inactive),0.994,1.28,0.554,1.16,0.624,-0.0428
O=C1O[C@@H](c2ccccc2)[C@@H](c2ccccc2)N2[C@@H](c3ccccc3OCCO)[C@]3(C(=O)Nc4ccccc43)[C@@H](C(=O)NC[C@H](O)c3ccccc3)[C@H]12,1.11,0.597,0.76,-1.66 (inactive),-0.369,0.342,-0.528,0.0805,-0.547,-0.189
